# From PubChem BioAssay AID1159580 (chemical genetic matrix, 2015)
# In all, about 5,500 compounds went through this assay and about 2,000 (36%) were called active. Roughly 18% stayed inconclusive and do not appear here. Some of the results follow. Unmarked numbers belong to inactive results. Cut-off read from the data, not from the text of the source: active = normalized growth mostly below about 0.91 (no sharp cut-off); inconclusive = no clear call, values can overlap the other calls; inactive = mostly above about 0.92.
# Experiment: chemical genetic growth profiling, strain panel (AID 1159580);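 note: tested at 20 µM; growth read once vehicle control cultures reached saturation at 30 °C; 1 = growth at the plate median or of vehicle wells; lower values mean less growth of the strain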
# Settings: S. cerevisiae deletion strains, growth OD
# [1] = locus YAR019C, strain CDC15, stronger effect = lower value
# [2] = locus YBL105C, strain PKC1, stronger effect = lower value
# [3] = locus YBR135W, strain CKS1, stronger effect = lower value
# [4] = locus YBR136W, strain MEC1, stronger effect = lower value
# [5] = locus YBR160W, strain CDC28, stronger effect = lower value
# [6] = locus YDL017W, strain CDC7, stronger effect = lower value
# [7] = locus YDL028C, strain MPS1, stronger effect = lower value
# [8] = locus YDL101C, strain DUN1, stronger effect = lower value
# [9] = locus YDL108W, strain KIN28, stronger effect = lower value
# [10] = locus YDL132W, strain cdc53, stronger effect = lower value
# [11] = locus YDL214C, strain PRR2, stronger effect = lower value
# [12] = locus YDR052C, strain DBF4, stronger effect = lower value
# [13] = locus YDR054C, strain cdc34, stronger effect = lower value
# [14] = locus YDR226W, strain ADK1, stronger effect = lower value
# [15] = locus YDR477W, strain SNF1, stronger effect = lower value
# [16] = locus YER123W, strain YCK3, stronger effect = lower value
# [17] = locus YER133W, strain GLC7, stronger effect = lower value
# [18] = locus YFL009W, strain cdc4, stronger effect = lower value
# [19] = locus YFL029C, strain CAK1, stronger effect = lower value
# [20] = locus YFR003C, strain YPI1, stronger effect = lower value
# [21] = locus YFR019W, strain FAB1, stronger effect = lower value
# [22] = locus YFR028C, strain CDC14, stronger effect = lower value
# [23] = locus YGR040W, strain KSS1, stronger effect = lower value
# [24] = locus YGR052W, strain FMP48, stronger effect = lower value
# [25] = locus YGR092W, strain DBF2, stronger effect = lower value
# [26] = locus YHR030C, strain SLT2, stronger effect = lower value
# [27] = locus YHR079C, strain IRE1, stronger effect = lower value
# [28] = locus YHR082C, strain KSP1, stronger effect = lower value
# [29] = locus YHR205W, strain SCH9, stronger effect = lower value
# [30] = locus YIL147C, strain SLN1, stronger effect = lower value
# [31] = locus YJL095W, strain BCK1, stronger effect = lower value
# [32] = locus YJL157C, strain FAR1, stronger effect = lower value
# [33] = locus YJR016C, strain ILV3, stronger effect = lower value
# [34] = locus YJR066W, strain TOR1 (second series), stronger effect = lower value
# [35] = locus YJR066W, strain TOR1, stronger effect = lower value
# [36] = locus YKL048C, strain ELM1, stronger effect = lower value
# [37] = locus YKL067W, strain YNK1, stronger effect = lower value
# [38] = locus YKL101W, strain HSL1, stronger effect = lower value
# [39] = locus YKL193C, strain SDS22, stronger effect = lower value
# [40] = locus YKL203C, strain TOR2, stronger effect = lower value
# [41] = locus YLR113W, strain HOG1, stronger effect = lower value
# [42] = locus YLR133W, strain CKI1, stronger effect = lower value
# [43] = locus YLR403W, strain SFP1, stronger effect = lower value
# [44] = locus YML070W, strain DAK1, stronger effect = lower value
# [45] = locus YMR001C, strain CDC5, stronger effect = lower value
# [46] = locus YMR205C, strain PFK2 (second series), stronger effect = lower value
# [47] = locus YMR277W, strain FCP1, stronger effect = lower value
# [48] = locus YNL006W, strain LST8, stronger effect = lower value
# [49] = locus YNL020C, strain ARK1, stronger effect = lower value
# [50] = locus YNL161W, strain CBK1, stronger effect = lower value
# [51] = locus YNL183C, strain NPR1, stronger effect = lower value
# [52] = locus YNL207W, strain RIO2, stronger effect = lower value
# [53] = locus YNL222W, strain SSU72, stronger effect = lower value
# [54] = locus YNL307C, strain MCK1 (second series), stronger effect = lower value
# [55] = locus YOL078W, strain AVO1, stronger effect = lower value
# [56] = locus YOL136C, strain PFK27, stronger effect = lower value
# [57] = locus YOR061W, strain CKA2, stronger effect = lower value
# [58] = locus YOR119C, strain RIO1, stronger effect = lower value
# [59] = locus YOR231W, strain MKK1, stronger effect = lower value
# [60] = locus YOR329C, strain SCD5, stronger effect = lower value
# [61] = locus YPL031C, strain PHO85, stronger effect = lower value
# [62] = locus YPL153C, strain RAD53, stronger effect = lower value
# [63] = locus YPL204W, strain HRR25, stronger effect = lower value
# [64] = locus YPL209C, strain IPL1, stronger effect = lower value
# [65] = locus YPL256C, strain CLN2, stronger effect = lower value
# [66] = locus YPR025C, strain CCL1, stronger effect = lower value
# [67] = locus YPR106W, strain ISR1, stronger effect = lower value
# [68] = locus YPR111W, strain DBF20, stronger effect = lower value
# [69] = strain NNK1, stronger effect = lower value
# [70] = strain TSCII, stronger effect = lower value
structure (smiles),measurement,setting,value
Cc1ccc(NC(=O)c2ccccc2N=Cc2cc(Cl)cc(Cl)c2O)c(N=Cc2cc(Cl)cc(Cl)c2O)c1,normalized growth,[1],0.926
same,normalized growth,[2],0.926
same,normalized growth,[3],0.921
same,normalized growth,[4],0.927
same,normalized growth,[5],0.934
same,normalized growth,[6],0.927
same,normalized growth,[7],0.927
same,normalized growth,[8],0.962
same,normalized growth,[9],0.925
same,normalized growth,[10],0.937
same,normalized growth,[11],0.459 (active)
same,normalized growth,[12],0.93
same,normalized growth,[13],0.911
same,normalized growth,[14],0.925
same,normalized growth,[15],0.284 (active)
same,normalized growth,[16],0.252 (active)
same,normalized growth,[17],0.365 (active)
same,normalized growth,[18],0.93
same,normalized growth,[19],0.909
same,normalized growth,[20],0.913
same,normalized growth,[21],0.598 (active)
same,normalized growth,[22],0.933
same,normalized growth,[23],0.377 (active)
same,normalized growth,[24],0.363 (active)
same,normalized growth,[25],0.123 (active)
same,normalized growth,[26],0.213 (active)
same,normalized growth,[27],0.201 (active)
same,normalized growth,[28],0.293 (active)
same,normalized growth,[29],0.166 (active)
same,normalized growth,[30],0.914
same,normalized growth,[31],0.218 (active)
same,normalized growth,"locus YJL128C, strain PBS2, stronger effect = lower value",0.885
same,normalized growth,[32],0.272 (active)
same,normalized growth,[33],0.934
same,normalized growth,[34],0.51 (active)
same,normalized growth,[35],0.237 (active)
same,normalized growth,[36],0.422 (active)
same,normalized growth,[37],0.359 (active)
same,normalized growth,[38],0.387 (active)
same,normalized growth,[39],0.924
same,normalized growth,[40],0.37 (active)
same,normalized growth,[41],0.247 (active)
same,normalized growth,[42],0.28 (active)
same,normalized growth,[43],0.131 (active)
same,normalized growth,[44],0.32 (active)
same,normalized growth,[45],0.925
same,normalized growth,[46],0.348 (active)
same,normalized growth,[47],0.935
same,normalized growth,[48],0.931
same,normalized growth,[49],0.198 (active)
same,normalized growth,[50],0.906
same,normalized growth,[51],0.254 (active)
same,normalized growth,[52],0.922
same,normalized growth,[53],0.929
same,normalized growth,[54],0.188 (active)
same,normalized growth,[55],0.928
same,normalized growth,[56],0.25 (active)
same,normalized growth,[57],0.197 (active)
same,normalized growth,[58],0.39 (active)
same,normalized growth,[59],0.255 (active)
same,normalized growth,[60],0.913
same,normalized growth,[61],0.291 (active)
same,normalized growth,[62],0.324 (active)
same,normalized growth,[63],0.313 (active)
same,normalized growth,[64],0.929
same,normalized growth,[65],0.294 (active)
same,normalized growth,[66],0.928
same,normalized growth,[67],0.936
same,normalized growth,[68],0.916
same,normalized growth,[69],0.91
same,normalized growth,[70],0.922
Cc1ccc(NS(=O)(=O)c2ccc(Cl)cc2)c(N=Cc2cc(Cl)cc(Cl)c2O)c1,normalized growth,[1],0.952
same,normalized growth,[2],0.965
same,normalized growth,[3],0.955
same,normalized growth,[4],0.961
same,normalized growth,[5],0.961
same,normalized growth,[6],0.958
same,normalized growth,[7],0.96
same,normalized growth,[8],0.968
same,normalized growth,[9],0.954
same,normalized growth,[10],0.962
same,normalized growth,[11],0.277 (active)
same,normalized growth,[12],0.961
same,normalized growth,[13],0.929
same,normalized growth,[14],0.958
same,normalized growth,[15],0.252 (active)
same,normalized growth,[16],0.169 (active)
same,normalized growth,[17],0.269 (active)
same,normalized growth,[18],0.945
same,normalized growth,[19],0.95
same,normalized growth,[20],0.948
same,normalized growth,[21],0.342 (active)
same,normalized growth,[22],0.965
same,normalized growth,[23],0.323 (active)
same,normalized growth,[24],0.219 (active)
same,normalized growth,[25],0.137 (active)
same,normalized growth,[26],0.118 (active)
same,normalized growth,[27],0.151 (active)
same,normalized growth,[28],0.147 (active)
same,normalized growth,[29],0.154 (active)
same,normalized growth,[30],0.949
same,normalized growth,[31],0.15 (active)
same,normalized growth,[32],0.162 (active)
same,normalized growth,[33],0.967
same,normalized growth,[34],0.363 (active)
same,normalized growth,[35],0.144 (active)
same,normalized growth,[36],0.336 (active)
same,normalized growth,[37],0.257 (active)
same,normalized growth,[38],0.291 (active)
same,normalized growth,[39],0.968
same,normalized growth,[40],0.273 (active)
same,normalized growth,[41],0.3 (active)
same,normalized growth,[42],0.198 (active)
same,normalized growth,[43],0.118 (active)
same,normalized growth,[44],0.203 (active)
same,normalized growth,[45],0.971
same,normalized growth,[46],0.289 (active)
same,normalized growth,[47],0.936
same,normalized growth,[48],0.946
same,normalized growth,[49],0.17 (active)
same,normalized growth,[50],0.951
same,normalized growth,[51],0.208 (active)
same,normalized growth,[52],0.949
same,normalized growth,[53],0.963
same,normalized growth,[54],0.145 (active)
same,normalized growth,[55],0.962
same,normalized growth,[56],0.193 (active)
same,normalized growth,[57],0.196 (active)
same,normalized growth,[58],0.303 (active)
same,normalized growth,[59],0.203 (active)
same,normalized growth,[60],0.96
same,normalized growth,[61],0.231 (active)
same,normalized growth,[62],0.234 (active)
same,normalized growth,[63],0.211 (active)
same,normalized growth,[64],0.958
same,normalized growth,[65],0.255 (active)
same,normalized growth,[66],0.959
same,normalized growth,[67],0.959
same,normalized growth,[68],0.943
same,normalized growth,[69],0.776 (active)
same,normalized growth,[70],0.959
